Screens: PubChem, The Scripps Research Institute Molecular Screening Center
Most compounds without a hit are left out; they make up all but 5.7% or so of the library.
hcDAF12 agonist: activators of H. contortus DAF-12 nuclear receptor; AID 652067; HEK293 hcDAF-12 lit1-tk-luc reporter, luminescence; 0% DMSO, 100% Δ7-dafachronic acid; activation, % at 6.8 µM; 1.4% of 370,000 active;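 active means activation above the mean of all tested compounds plus 3 SD, cut at about 5.5% in these data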
ssDAF12 agonist: activates DAF-12 receptor from parasite S. stercoralis; HEK293 ssDAF-12/GRIP1 lit1-tk-luc reporter, luminescence; % of 3 µM dafachronic acid response; activation, % at 6.8 µM; 1% of 370,000 active;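 active means activation above the mean over all tested compounds plus 3 SD, cut at about 0.9% in these data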
DAX1 inh-1: blocks DAX1 repression of SF-1 activated StAR promoter. HEK293T StAR-luciferase reporter, SF-1/DAX-1 repression relief. inhibition, % at 6.8 µM. 1.1% of 370,000 active;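 active means inhibition above the mean over all tested compounds plus 3 SD, cut at about 3.6% in these data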;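 further: higher inhibition means more luminescence from relief of DAX-1 repression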
AHR act: activates the human aryl hydrocarbon receptor; 2.5% of 320,000 active; AHR-responsive luciferase reporter cells, luminescence; activation, % at 5 µM; P35869; in the data active means activation above about 47%
hgDAF12 agonist: activates the H. glycines DAF-12 receptor ligand-binding domain; activation, % at 6.8 µM; 1.8% of 370,000 active; HEK293 GAL4-hgDAF12 UAS-luciferase reporter, agonist luminescence; normalized to butyrate control; AID 687014;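 active means activation above a cutoff set at the mean of all screened compounds plus 3 SD, cut at about 10% in these data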
DAX1 inh-2: inhibits human nuclear receptor DAX1. P51843. HEK293 Gal4-DAX1 luciferase reporter, luminescence. inhibition, % at 6.75 µM. 0.99% of 340,000 active. AID 504766;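 active means inhibition above the mean over all tested compounds plus 3 SD, cut at about 4.2% in these data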;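 further: inhibition shows as a rise in luminescence from relieved DAX1 repression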
AHR act confirm: human AHR activation, confirmation | shares compounds with AHR act | activation, % at 9 µM | human cells, AHR-responsive luciferase reporter, luminescence | 87% of 2,300 active | AID 2845; in the data active means activation above about 49%;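 further: HepG2 hepatoma cells carrying a DRE-driven firefly luciferase reporter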
PXR act counter: activates human PXR in AHR activator counter-screen; shares compounds with AHR act; cell-based PXR reporter, luciferase luminescence; activation, % at 11.6 µM; 88% of 2,300 active; AID 434939; in the data active means activation above about 11%;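 further: human hepatoma DPX-2 cells expressing full-length human PXR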
Target sequence (O75469 whole entry, looked up): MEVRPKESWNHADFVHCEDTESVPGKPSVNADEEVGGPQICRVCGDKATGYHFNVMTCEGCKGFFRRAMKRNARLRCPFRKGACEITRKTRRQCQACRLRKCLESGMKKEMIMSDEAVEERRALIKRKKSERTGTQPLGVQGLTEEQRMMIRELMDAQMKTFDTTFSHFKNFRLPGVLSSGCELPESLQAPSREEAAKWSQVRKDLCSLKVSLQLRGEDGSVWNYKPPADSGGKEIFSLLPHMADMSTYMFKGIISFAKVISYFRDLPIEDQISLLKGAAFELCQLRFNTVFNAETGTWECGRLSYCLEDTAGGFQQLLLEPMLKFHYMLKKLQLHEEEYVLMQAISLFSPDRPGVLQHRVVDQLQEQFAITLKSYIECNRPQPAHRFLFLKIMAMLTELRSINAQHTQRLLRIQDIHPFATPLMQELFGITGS
Each line names hits and unclear results; the compound was inactive in the other large screens (follow-up assays come after a bar, where shown).

O=C(N/N=C/c1ccc2c(c1)OCO2)c1ccc2c(c1)OCO2	DAX1 inh-1 4.0, AHR act 115 | AHR act confirm 93 | PXR act counter 25
COc1cccc(-n2c(N)c(-c3nc4ccccc4[nH]3)sc2=S)c1	AHR act 89 | AHR act confirm 130 | PXR act counter 97
Clc1cccc(CN2CCCCCC2)c1	none
CCNC(=O)O/N=C(\C)c1sc(-c2ccc(Cl)cc2)nc1C	AHR act 135, hgDAF12 agonist 11 | AHR act confirm 135 | PXR act counter 17
CC(C)CCNCC(=O)NC(c1ccccc1)c1ccccc1	none
COCCNC(=S)N(C)[C@H]1C[C@H]2c3[nH]c4c(-c5ccc6c(c5)OCO6)cccc4c3CCN2C(=O)[C@H]1[C@H](C)O	none (no result: AHR act, DAX1 inh-2)
Cc1cccc(NN=C2c3ccccc3-c3ccccc32)c1	AHR act 88 | AHR act confirm 115 | PXR act counter 22
CNc1sc(C(=O)c2cccs2)c(N)c1-c1nc2ccccc2s1	AHR act 89 | AHR act confirm 119 | PXR act counter 82
Fc1ccc(Br)cc1/C=N/N1CCN(c2ccccc2)CC1	AHR act 120 | AHR act confirm 117 | PXR act counter 18
C/C(=C\C(=O)c1ccccc1)NNc1nc2ccccc2s1	AHR act 97 | AHR act confirm inactive | PXR act counter 54
O=C(O)c1cc(NC(=O)c2cccc(F)c2)cc(NC(=O)c2cccc(F)c2)c1	none
COc1ccc(N2CCN(c3cc(C)c4cccc(C)c4n3)CC2)cc1	AHR act 129.3 | AHR act confirm 94.7 | PXR act counter 12.8
O=C(NCc1ccccn1)c1ccc2ccccc2n1	AHR act 91.4 | AHR act confirm 86.3 | PXR act counter 16.2
Cc1cccc2nc3ccccc3cc12	none
Cn1ccc(NC(=O)Nc2cccc([N+](=O)[O-])c2)n1	none (no result: DAX1 inh-2)
O=C(Nc1cccc(C(=O)Nc2ccc(Cl)cn2)c1)c1ccccc1	AHR act 82 | AHR act confirm inactive | PXR act counter 19
COc1cccc(C(=O)O/N=C(\N)c2ccc([N+](=O)[O-])cc2)c1	AHR act 79.2 | AHR act confirm 74.6
Cc1nc(NC(=O)c2ccco2)sc1-c1csc(Nc2ccc(Cl)cc2Cl)n1	AHR act 88 | AHR act confirm 75 | PXR act counter 26
COc1ccc(-c2cnc3ccccc3n2)cc1NC(=O)CNC(=O)c1ccccc1	ssDAF12 agonist 1.2, AHR act 117.2 | AHR act confirm inactive | PXR act counter 42.3
O=C(NCC1CCCO1)c1cc(-c2ccncc2)nc2ccccc12 (stereo unspecified)	none (no result: AHR act)
CCc1ccc2nc(Nc3nc(COC)cc(=O)[nH]3)nc(C)c2c1	none
O=C(Nc1cccc(Cl)c1Cl)c1ccccc1OCC(=O)N1CCOCC1	AHR act 82.3 | AHR act confirm 89.4 | PXR act counter 49.3
C=CC[C@]12C[C@@H](OC)C(=O)C=C1O[C@@H](c1ccc(OC)c(OC)c1)[C@H]2C	none
COC(=O)[C@]12C[C@H](CC(=O)NCc3ccccc3)C(=O)N(Cc3cccc4ccccc34)C1=C[C@H](C(C)C)O[C@@H]2C1CC1	none (no result: AHR act, DAX1 inh-2)
Cc1cccc(N/N=C/c2ccc(C)s2)c1	none
c1ccc(CCNc2ncnc3scc(C4COc5ccccc5O4)c23)cc1 (stereo unspecified)	AHR act 99 | AHR act confirm 100 | PXR act counter 23
CCCc1nn(C)c(C(=O)Nc2cccc(C)c2)c1Cl	none
COc1cc(SC)ccc1C(=O)Nc1c(C)cccc1C	none
Cc1ccc2sc(NNC(=O)C3COc4ccccc4O3)nc2c1C (stereo unspecified)	AHR act 137 | AHR act confirm 65 | PXR act counter 48
Cc1ccc(C(=O)NCCNc2nc3cc(C)c(C)cc3cc2C)cc1	AHR act 81.8 | AHR act confirm 76.8 | PXR act counter 28.1
O=C(NCCN1C(=O)C2C3C=CC(C3)C2C1=O)Nc1ccccc1 (stereo unspecified)	none
C/C(=N\OC(=O)NC(C)C)c1sc(-c2ccc(Cl)cc2)nc1C	AHR act 109 | AHR act confirm 104 | PXR act counter 17
CCC(C)Sc1nc2c([nH]c3ccccc32)c(=O)n1C (stereo unspecified)	ssDAF12 agonist 3.1, AHR act 87 | AHR act confirm 88 | PXR act counter 52
CNC(=O)c1c(NC(=O)c2nc3ccccc3s2)sc2c1CCC2	AHR act 112 (no result: hcDAF12 agonist, ssDAF12 agonist, DAX1 inh-1, hgDAF12 agonist) | AHR act confirm 79 | PXR act counter 29
O=C(NNC(=O)C1CC1)c1cc2cc3ccccc3nc2s1	AHR act 109.8 | AHR act confirm 72.1 | PXR act counter 12.1
CCOC(=O)C1=CCN(S(=O)(=O)c2ccc(F)cc2)C1c1ccc(Cl)cc1 (stereo unspecified)	none (no result: AHR act, DAX1 inh-2)
COc1ccc(C(=O)NCc2nnc(SCC(=O)NCc3ccco3)o2)cc1OC	none
CCc1c(C)c2c(C)nn(-c3ccccc3)c2[nH]c1=O	AHR act 97 | AHR act confirm 94 | PXR act counter 24
Cc1ccc(-c2nc3ccc(Cl)cn3c2Cc2ccccc2C(F)(F)F)cc1	none (no result: AHR act, DAX1 inh-2)
Cc1nn(-c2ccccc2)c2nc(Cl)c(C(=O)O)cc12	none
COc1cc(-c2csc(NC3CCCCC3)n2)cc(OC)c1OC	AHR act 81 | AHR act confirm 50 | PXR act counter 37
Cc1c(/C(Cc2ccccc2)=N/O)c2ccccc2n1C	AHR act 88 | AHR act confirm 111 | PXR act counter 178
O=C1CSC(c2cccs2)N1c1nncs1 (stereo unspecified)	none (no result: AHR act, DAX1 inh-2)
O=S(=O)(Nc1cc(Sc2cccc3cccnc23)c(O)c2ccccc12)c1ccc(F)cc1	AHR act 85.0 (no result: DAX1 inh-2) | AHR act confirm inactive | PXR act counter 132.1
COc1ccc(Nc2nc(-c3ccc4c(c3)NC(=O)CO4)cs2)cc1	none
COc1cc(-c2cc(-c3ccc(O)cc3)nc(N)c2C#N)ccc1O	none
Cc1cccc(C)c1NC(=O)CN1CCN(CCCC(c2ccc(F)cc2)c2ccc(F)cc2)CC1	none
Cc1ccc(S(=O)(=O)N2CCCCC2)cc1NC(=O)c1c(-c2ccccc2)noc1C	none
Cc1nc(NCCc2ccc(F)cc2)c(C#N)c(C)c1[N+](=O)[O-]	AHR act 108 | AHR act confirm 113 | PXR act counter 24
Fc1ccccc1CSc1nc2ncc(Br)cc2[nH]1	AHR act 104.5 | AHR act confirm 70.6 | PXR act counter 99.8
Cc1cccc2c1NC(=O)/C2=C\C(=O)c1cccs1	AHR act 84 | AHR act confirm 113 | PXR act counter 116
COc1ccc(NC(=O)c2ccco2)cc1NC(=O)c1ccc(C)cc1	AHR act 93 | AHR act confirm 106 | PXR act counter 13
COc1cc(NC(=O)c2cccs2)c(OC)cc1NC(=O)c1ccco1	AHR act 94 | AHR act confirm 117 | PXR act counter 10
COc1ccc(CN2CC[C@H]3C=CCc4cccc(c43)C2)cc1	AHR act 82 | AHR act confirm inactive | PXR act counter 26
